An excerpt weighted towards active compounds, which were near 9.5% of everything screened.
NPSR antag = blocks cAMP signaling of the human neuropeptide S receptor | CHO-NPSR cells, cAMP TR-FRET, antagonist mode | Potency, µM (top dose mostly 38.3 µM), actives largely listed as inhibitors | 220,000 tested, 1% active; also: nearly all actives have a fitted effect of over 50% in size
Target sequence (Q6W5P4 whole entry, looked up): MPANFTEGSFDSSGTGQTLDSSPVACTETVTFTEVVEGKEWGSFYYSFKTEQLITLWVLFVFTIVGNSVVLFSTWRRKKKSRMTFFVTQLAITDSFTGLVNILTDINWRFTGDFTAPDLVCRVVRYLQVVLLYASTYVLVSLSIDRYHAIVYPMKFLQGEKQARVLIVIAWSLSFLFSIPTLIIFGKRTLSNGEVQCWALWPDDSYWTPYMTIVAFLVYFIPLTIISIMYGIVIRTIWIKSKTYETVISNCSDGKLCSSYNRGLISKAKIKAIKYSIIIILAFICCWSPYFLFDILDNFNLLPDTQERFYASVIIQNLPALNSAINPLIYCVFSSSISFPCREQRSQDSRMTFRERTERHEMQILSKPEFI
Tau fluor cs = counter-screen for tau fibril formation inhibitors | tau K18 P301L Alexa594 fluorescence, heparin fibrillization | Potency, µM (top dose mostly 57.7 µM) | 280,000 tested, 0.93% active | AID 1463; also: nearly all actives have a fitted effect of over 55% in size
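Human K18 P301L tau (15 uM unlabeled plus 0.24 uM Alexa 594-labeled, final) in 100 mM sodium acetate pH 7 was mixed with compound and 20 uM heparin and incubated 6 hr at 37 C.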
Tau ThT inhib = inhibitors of human tau fibril formation, thioflavin T binding; 270,000 tested, 2.1% active; recombinant tau K18 P301L (four-repeat tau fragment), heparin-induced fibrillization, ThT fluorescence; P10636; Potency, µM (doses to about 57.4 µM), most hits filed as inhibitors; also: nearly all actives have a fitted effect of over 55% in size
Target sequence (P10636 561-689 P618L limits assumed): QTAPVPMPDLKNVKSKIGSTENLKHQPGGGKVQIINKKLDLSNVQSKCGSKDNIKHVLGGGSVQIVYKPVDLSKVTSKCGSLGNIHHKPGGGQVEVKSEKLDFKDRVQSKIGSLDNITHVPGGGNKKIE
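In this qHTS, human K18 P301L tau is incubated with compound and heparin for 6 hr at 37 C, and Thioflavin T fluorescence then reports fibril load.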
Tau FP inhib = tau fibrillization inhibition (FP) | P10636 | K18 P301L tau heparin fibrillization, Alexa594 FP, 6 h | Potency, µM (titrated, usually from 57.7 µM), most hits filed as inhibitors | 280,000 tested, 0.39% active; also: nearly all actives have a fitted effect of over 55% in size
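Compound effects on tau fibrillization are measured by Alexa 594 fluorescence polarization (ex 555, em 632 nm). K18 P301L tau is used at 15 uM with 0.24 uM labeled tracer, and 20 uM heparin induces aggregation over 6 hr at 37 C.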
ALDH1A1 inh = inhibitors of human aldehyde dehydrogenase 1A1 | P00352 | Purified ALDH1A1, NADH fluorescence, propionaldehyde substrate | Potency, µM (series often up to 75.3 µM), actives largely listed as inhibitors | 220,000 tested, 7.3% active; active = well fitted inhibition curve with a large enough effect, not every such curve was filed as active; inconclusive = small, poorly fitted or top-dose-only effect, or another doubt; inactive = no such curve, though single readings can be large or run the other way
HPGD block = HPGD (human) dehydrogenase inhibition; P15428; purified HPGD, NADH fluorescence kinetic, PGE2 substrate; Potency, µM, hits mostly inhibitors; 150,000 tested, 4.3% active; active = well fitted inhibition curve with a large enough effect, not every such curve was filed as active; inconclusive = small, poorly fitted or top-dose-only effect, or another doubt; inactive = no such curve, though single readings can be large or run the other way
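NADH formation kinetics: reaction with 30 uM PGE2 and 1 mM NAD+ (final), 20 nM enzyme, Tris-HCl pH 8 with Tween 20, after 15 min compound preincubation at room temperature. Fluorescence change, last versus first of five reads.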
Large screens that a line does not name were inactive; [ ] = another dose, or the depositor's remark. Unless noted, calls follow the shape of the dose curve; as a rule, active = well fitted curve in the direction sought with a large enough effect; inconclusive = small, poorly fitted or top-dose-only effect, or another doubt; inactive = no such curve, though single readings can be large; an effect the other way counts as inactive or inconclusive.

COc1ccc(NS(=O)(=O)c2ccc(NS(=O)(=O)c3ccc4c(c3)OCCO4)cc2)cc1	Tau fluor cs inconclusive, Tau FP inhib inconclusive (no result: NPSR antag, ALDH1A1 inh, HPGD block)
COc1ccc(C2=C(Nc3ccc(C)cc3C)c3ccccc3C2=O)cc1	none (no result: NPSR antag, ALDH1A1 inh, HPGD block)
Cc1cc(C)nc(NS(=O)(=O)c2ccc(NC(=O)c3ccc(S(=O)(=O)N4CC(C)OC(C)C4)cc3)cc2)n1 (stereo unspecified)	none
O=C(Nc1cccc(C(F)(F)F)c1)Oc1ccc(Cl)c2cccnc12	NPSR antag inconclusive, Tau fluor cs inconclusive, Tau FP inhib 20µM (no result: HPGD block)
CCOC(=O)c1c(NC(=O)/C=C/C(=O)O)sc(C)c1-c1ccc(C(C)(C)C)cc1	NPSR antag 10µM, Tau ThT inhib inconclusive, Tau FP inhib inconclusive, ALDH1A1 inh 28µM (no result: HPGD block)
CCN(CC)S(=O)(=O)c1cccc(NC(=O)/C=C/c2ccc([N+](=O)[O-])cc2)c1	Tau ThT inhib inconclusive
COc1ccc(C(=O)CSc2nnc(-c3ccccn3)n2Cc2ccco2)cc1	NPSR antag inconclusive, ALDH1A1 inh 22µM (no result: HPGD block)
COC(=O)CSC1=C(C#N)C(c2ccccc2F)CC(=O)N1 (stereo unspecified)	none (no result: ALDH1A1 inh, HPGD block)
CCc1ccc(C(=O)CSC2=C(C#N)C(c3ccco3)C(C(C)=O)=C(C)N2)cc1 (stereo unspecified)	NPSR antag inconclusive, Tau fluor cs inconclusive, Tau ThT inhib inconclusive, ALDH1A1 inh inconclusive, HPGD block inconclusive
S=C1NC(C23CC4CC(CC(C4)C2)C3)=CC(c2ccc3c(c2)OCO3)N1 (stereo unspecified)	ALDH1A1 inh 2.5µM (no result: HPGD block)
COCCOC(=O)C1=C(C)NC(=S)NC1/C=C/c1ccccc1 (stereo unspecified)	ALDH1A1 inh 0.794µM
CCn1c(SCC(=O)N2CCN(c3ccccc3)CC2)nnc1-c1ccncc1	ALDH1A1 inh 25µM, HPGD block 20µM
CC(=O)Nc1cn(-c2ccccc2)nc1-c1ccccc1	none (no result: HPGD block)
Cc1cc(C)n(-c2ccc(C(=O)N3CCc4ccccc43)cc2)n1	none
Cc1ccsc1/C=N/NC(=O)CO	none (no result: HPGD block)
COc1cc(NC(=O)C2=CC(c3ccc(F)cc3)=NS(=O)(=O)N2C)cc(OC)c1OC	Tau FP inhib inconclusive (no result: NPSR antag, ALDH1A1 inh, HPGD block)
CN1C(=O)/C(=C/c2ccc(O)c([N+](=O)[O-])c2)NC1=S	NPSR antag inconclusive, Tau ThT inhib 16µM, ALDH1A1 inh 11µM (no result: HPGD block)
Cc1cccc(CNS(=O)(=O)c2ccc3[nH]c(=O)ccc3c2)c1	none (no result: NPSR antag, ALDH1A1 inh, HPGD block)
COc1ccc(OC)c(NC2c3ccccc3C(=O)N2c2cccnc2)c1 (stereo unspecified)	none
COCCn1c(-c2ccc(-c3ccc([N+](=O)[O-])cc3Br)o2)nc2c1c(=O)[nH]c(=O)n2CC(C)C	Tau ThT inhib inconclusive, ALDH1A1 inh 16µM (no result: HPGD block)
S=C(c1ccc(N2CCOCC2)cc1)N1CCOCC1	ALDH1A1 inh 2.2µM, HPGD block 7.9µM
CCOc1ccc(C(=O)N2CCCC2)cc1	HPGD block 7.9µM
Cc1oc2ccc(O)c(CN3CCOCC3)c2c1C(C)O (stereo unspecified)	ALDH1A1 inh 7.08µM
CC(=O)Cn1ncc(Br)c(Br)c1=O	Tau ThT inhib inconclusive, Tau FP inhib inconclusive, ALDH1A1 inh 3.5µM (no result: HPGD block)
O=C1Nc2ccccc2/C1=N\N=C\c1ccc(O)c(O)c1	Tau fluor cs inconclusive, Tau ThT inhib 4.5µM, ALDH1A1 inh inconclusive (no result: HPGD block)
O=C(c1ccc(COc2ccccc2Br)o1)N1CCCCCC1	ALDH1A1 inh 16µM, HPGD block 14µM
O=C(CCCn1c(=O)[nH]c2cc(Cl)ccc2c1=O)NC1CCCCCCC1	none
Cc1ccc(C)c(NC(=O)C(c2ccccc2)N2Cc3ccccc3C2=O)c1 (stereo unspecified)	none (no result: NPSR antag, ALDH1A1 inh, HPGD block)
C=CCn1c(SCC(=O)N2CCCCC2)nc(O)cc1=O	HPGD block 0.32µM
Cc1cc(C(=O)NCc2ccccc2F)cs1	HPGD block 15.8µM
